Assay outcomes as filed in PubChem BioAssay.
MARV entry inh – blocks Marburg virus binding to or entry into cells. Potency, µM (titrated, usually from 37.8 µM), most hits filed as inhibitors. 300,000 compounds, 1.8% hits. Marburg virus pseudotyped entry inhibition, cell reporter. AID 540276; calls by dose curve; tested in HEK293 cells
HCMV inh – inhibitors of human cytomegalovirus. HFF cells, HCMV-luciferase reporter, 72 h; hits give low values. activity change, negative = inhibition, % at 57.5 µM. 410,000 compounds, 4.5% hits; in the data active means activity change below about -60%; inconclusive means no clear call, values can overlap the other calls; inactive means above about -39%
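Screen run at 2 compound doses on HFFs infected with reporter HCMV, MOI 1 PFU/cell. Luciferase activity from cell lysates at 72 h post infection gave inhibition relative to buffer-only and Salinomycin wells.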
HCV inh – blocks hepatitis C virus; AID 651820; 340,000 compounds, 3.4% hits; Potency, µM (doses to about 41.8 µM), usual class: inhibitors; Huh7.5.1 HCVcc-Cre infection, luciferase reporter, 44 h; active means well fitted inhibition curve with a large enough effect; inconclusive means small, poorly fitted or top-dose-only effect, or another doubt; inactive means no such curve, though single readings can be large or run the other way
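A cell-based infection assay in which seeded cells (1,000 per well) receive test compound after 4 h, are inoculated with HCVcc-Cre at approximately 0.5 moi, and are incubated 44 h before luminescence detection.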
FMDV antiviral – blocks foot and mouth disease virus | FMDV antiviral cell-based qHTS | Potency, µM (titrated, usually from 57.9 µM), most hits filed as inhibitors | 410,000 compounds, 1.2% hits | AID 1159524; calls by dose curve; tested in HEK293T cells; further: read-out not given here; nearly all actives have a fitted effect of over 45% in size
SARS PLP yeast – SARS-CoV PLP inhibition in yeast. S. cerevisiae expressing SARS-CoV PLpro, growth rescue. Potency, µM (titrated, usually from 32.9 µM), most hits filed as activators. 330,000 compounds, 0.19% hits. AID 485353; calls by dose curve; further: nearly all actives have a fitted effect of over 55% in size
LASV entry inh – inhibitors of Lassa virus binding or cell entry; Lassa virus pseudotype entry inhibition, cell reporter; Potency, µM (series often up to 37.9 µM), hits mostly inhibitors; 300,000 compounds, 1.2% hits; calls by dose curve; tested in HEK293 cells; further: nearly all actives have a fitted effect of over 50% in size
Each line names hits and unclear results; the compound was inactive in the other large screens. Rows were chosen to be rich in hits. Some 8% of all compounds tested hit in one or more screens of this group.

Cc1cccc(-n2c(SCC(=O)N3CC(=O)Nc4ccccc43)nc3ccccc3c2=O)c1	HCMV inh -62.1, LASV entry inh inconclusive
CCN(c1cccc(C)c1)S(=O)(=O)c1nnc(NC(=O)c2ccccc2Cl)s1	none (no result: MARV entry inh, HCV inh, SARS PLP yeast)
CC1CCCCN1Cc1c(O)ccc2c(=O)c(-c3ccccc3Cl)c(C(F)(F)F)oc12 (stereo not given)	MARV entry inh inconclusive (no result: HCV inh, SARS PLP yeast)
CCN(CC)S(=O)(=O)c1ccc2c(c1)nc(CCC(=O)Nc1cccc(C(F)(F)F)c1)n2CC	MARV entry inh 11µM, HCV inh inconclusive, LASV entry inh inconclusive
CC[C@]12c3[nH]c4ccc(Cl)cc4c3CCN1C(=O)[C@@H](CC(=O)NC/C=C(\C)CCC=C(C)C)C[C@@H]2C(=O)N1CCN(C(=O)c2ccco2)CC1	HCMV inh inconclusive, HCV inh 11.2µM, FMDV antiviral inconclusive (no result: LASV entry inh)
C=CCOC(=O)N[C@H](C(C(=O)OC)=C(C)NCc1ccccc1)c1cccc(OC)c1	none (no result: HCMV inh, HCV inh, FMDV antiviral, SARS PLP yeast, LASV entry inh)
Cc1cccc(OCC(=O)Nc2ccc3c(c2)OCCO3)c1	HCV inh inconclusive, LASV entry inh inconclusive
COc1cccc(C(=O)Nc2ccc(N3CCN(Cc4ccccc4)CC3)cc2)c1	MARV entry inh inconclusive, HCMV inh inconclusive, HCV inh inconclusive, FMDV antiviral inconclusive
CCCn1c2ccccc2c2cnn(CC(=O)NCCCN(Cc3ccccc3)C(C)C)c(=O)c21	LASV entry inh inconclusive (no result: MARV entry inh, HCV inh, SARS PLP yeast)
CCOc1ccc(NC(=O)CN2C(=O)C(c3ccc(Cl)cc3)=NC2(C)C)cc1	none (no result: HCV inh, SARS PLP yeast)
CC(c1ccccc1)N1C(=O)/C(=C/c2ccncc2)SC1=S (stereo not given)	HCV inh inconclusive, FMDV antiviral 32µM (no result: MARV entry inh, LASV entry inh)
CCOCCCn1c(=N)c(C(=O)NCc2ccc3c(c2)OCO3)cc2c(=O)n3cccc(C)c3nc21	MARV entry inh 5.2µM, HCMV inh inconclusive, LASV entry inh inconclusive
CCCCOc1cccc(C(=O)N(Cc2ccc(Cl)cc2)C2CCS(=O)(=O)C2)c1 (stereo not given)	MARV entry inh inconclusive (no result: HCV inh, SARS PLP yeast)
Cc1ccc(/C=C/C(=O)OC(C)C(=O)Nc2ncc(Cl)cc2Cl)o1 (stereo not given)	HCMV inh -98
Cc1ccc(NC(=O)c2ccc(N(Cc3ccccc3)S(C)(=O)=O)cc2)cc1	LASV entry inh inconclusive (no result: MARV entry inh, HCV inh, SARS PLP yeast)
COc1ccccc1NC(=O)CSc1nnc2c(n1)[nH]c1ccccc12	FMDV antiviral inconclusive, LASV entry inh 11µM (no result: HCV inh, SARS PLP yeast)
Nc1nc(Cl)nc2c1ncn2C1OC(CO)C(O)C1F (stereo not given)	none (no result: MARV entry inh, HCMV inh, HCV inh, SARS PLP yeast, LASV entry inh)
COc1ccc(CCN(Cc2cccs2)S(=O)(=O)c2ccc(-n3cnnn3)cc2)cc1OC	MARV entry inh inconclusive, HCMV inh inconclusive, HCV inh 11µM, FMDV antiviral inconclusive, LASV entry inh inconclusive
CCOc1ccc(OCC)c(NC(=O)CCc2nc3cccnc3n2-c2ccccc2)c1	none (no result: HCV inh, SARS PLP yeast)
COc1ccccc1/C=C/C(=O)N1CCc2cc(OC)c(OC)cc2C1C (stereo not given)	MARV entry inh inconclusive, HCV inh 22µM, LASV entry inh inconclusive
O=C(NCC1CCCCN1)c1cc(OCC(F)(F)F)ccc1OCC(F)(F)F (stereo not given)	MARV entry inh inconclusive, HCV inh 10µM, LASV entry inh inconclusive
CCOc1ccc2c(c1)c(=O)c(S(=O)(=O)c1ccccc1)cn2CC(=O)Nc1ccccc1OC	none (no result: HCV inh, SARS PLP yeast)
COc1ccc(-c2nc(C(N)=O)c3[nH]c(=O)n(-c4cccc(Cl)c4)c3n2)cc1OC	MARV entry inh inconclusive, HCV inh inconclusive, FMDV antiviral inconclusive, LASV entry inh inconclusive
Cn1ncc(C(=O)N2CCN(c3ccc(F)cc3)CC2)c1C1CCN(C(=O)OC(C)(C)C)CC1	LASV entry inh inconclusive (no result: MARV entry inh, HCV inh, SARS PLP yeast)
C#CCCCO/N=C1\C[C@@H](O)[C@@H](O)[C@@H]2[C@@H]3C(=O)N(C[C@@H]4CCCO4)C(=O)[C@@H]3CC[C@H]12	none (no result: HCMV inh, HCV inh, FMDV antiviral, SARS PLP yeast, LASV entry inh)
COc1cc(S(=O)(=O)N2CCCCC2)ccc1NC(C)=O	none
CCc1c(C)nc2ncnn2c1N1CCCC(C(=O)Nc2cc(F)ccc2C)C1 (stereo not given)	MARV entry inh inconclusive, FMDV antiviral 35µM
O=C(CSc1nc2ccccc2c(=O)n1-c1ccccc1F)Nc1ccc2c(c1)CCC2	MARV entry inh inconclusive, HCMV inh -67, HCV inh inconclusive, LASV entry inh inconclusive
COC(=O)C1=C(C)NC2=C(C(=O)CCC2)C1c1cn(Cc2ccc(Cl)cc2Cl)nc1-c1ccccc1 (stereo not given)	MARV entry inh inconclusive, HCMV inh -61, HCV inh inconclusive
COc1cccc(N2C(=O)C(O)=C(C(C)=O)[C@@H]2c2ccc(OC)c(OC)c2)c1	none (no result: HCMV inh, HCV inh, FMDV antiviral, SARS PLP yeast, LASV entry inh)
COc1ccc2nc(SCC(=O)c3c(C)[nH]c4ccccc34)nc(C)c2c1	none (no result: HCV inh, SARS PLP yeast)
O=C(N/C(=C\c1cccs1)C(=O)N1CCCCCC1)c1ccccc1	none (no result: FMDV antiviral)
CCOc1ccc(NC(=O)C2CCCN(c3c(CC)c(C)nc4ncnn34)C2)cc1 (stereo not given)	HCV inh 13µM, FMDV antiviral inconclusive (no result: LASV entry inh)
COc1ccc(-c2nc3ccccc3o2)cc1NC(=O)c1ccc(-c2cccc(Cl)c2C)o1	none (no result: MARV entry inh, HCV inh, SARS PLP yeast)
COc1ccc(-n2c(-c3ccc(C)cc3)cc3c2CC(C)(C)CC3=O)cc1Cl	FMDV antiviral inconclusive (no result: HCV inh, SARS PLP yeast)
O=C(c1cc(-c2ccccc2)nn1-c1ccccc1)N1CCN(S(=O)(=O)c2ccc(F)cc2)CC1	HCMV inh -77, HCV inh inconclusive
Cc1cccc(Cn2c(COc3ccccc3)nc3ccccc32)c1	MARV entry inh inconclusive (no result: HCV inh, SARS PLP yeast)
Cc1nc2ccc(F)cc2cc1C(=O)Nc1ccc(Cl)c(Cl)c1	HCMV inh -61
CC(C)c1ccc(S(=O)(=O)N2CCC(C(=O)N3CCN(c4cccc(Cl)c4)CC3)CC2)cc1	HCMV inh -69.2, HCV inh inconclusive (no result: MARV entry inh, SARS PLP yeast, LASV entry inh)
Cc1ccc(CSc2nc3ccc(NC(=O)COc4ccccc4)cc3s2)cc1	none (no result: HCV inh, SARS PLP yeast)
